Source: PubChem BioAssay (NCI)
This is part of a sample that, as a whole, favours compounds with a hit. Of some 83,000 tested, about 20% had one in any assay.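 A percent growth of 40 corresponds to 60% growth inhibition; 0 means no net growth; -100 means all cells died. Active threshold: below 10.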 A number with no mark means an inactive call. Active and inactive are the calls of the source.

What was measured:
Assay in all cases: NCI-60 one-dose screen, 48 h (100 = growth as untreated, 0 = no growth, -100 = all killed)
[1] = system: SK-MEL-2 melanoma; settings: 10 µM unless noted
[2] = system: EKVX NSCLC; settings: 10 µM unless noted
[3] = system: SN12C renal; settings: 10 µM unless noted
[4] = system: UO-31 renal; settings: 10 µM unless noted
[5] = system: TK-10 renal; settings: 10 µM unless noted
[6] = system: ACHN renal; settings: 10 µM unless noted
[7] = system: CAKI-1 renal; settings: 10 µM unless noted
[8] = system: A498 renal; settings: 10 µM
[9] = system: HL-60(TB) leukemia; settings: 10 µM unless noted
[10] = system: CCRF-CEM leukemia; settings: 10 µM unless noted
[11] = system: MOLT-4 leukemia; settings: 10 µM unless noted
[12] = system: SR leukemia; settings: 10 µM unless noted
[13] = system: RPMI-8226 leukemia; settings: 10 µM unless noted
[14] = system: OVCAR-8 ovarian; settings: 10 µM unless noted
[15] = system: OVCAR-5 ovarian; settings: 10 µM unless noted
[16] = system: SK-OV-3 ovarian; settings: 10 µM unless noted
[17] = system: IGROV1 ovarian; settings: 10 µM unless noted
[18] = system: OVCAR-3 ovarian; settings: 10 µM unless noted
[19] = system: HS 578T breast; settings: 10 µM unless noted
[20] = system: OVCAR-4 ovarian; settings: 10 µM unless noted

| SMILES | growth [1] | growth [2] | growth [3] | growth [4] | growth [5] | growth [6] | growth [7] | growth [8] | growth [9] | growth [10] | growth [11] | growth [12] | growth [13] | growth [14] | growth [15] | growth [16] | growth [17] | growth [18] | growth [19] | growth [20] [%] |
| --- | --- | --- | --- | --- | --- | --- | --- | --- | --- | --- | --- | --- | --- | --- | --- | --- | --- | --- | --- | --- |
| Cc1ccc(C(Cc2ccccc2)NCCO)cc1 (centres undefined) | 54.7% | 100% | 102% | 86.1% | 88% | 89.6% | 98% | 97.9% | 91.4% | 98.5% | 88.2% | 105% | 92% | 103% | 55.4% | 75.8% | 103% | 100% | 97.8% | – |
| CCOC(=S)S[C@H]1C[C@@H]2[C@H](CC[C@]3(C)C(=O)CC[C@@H]23)[C@@]2(C)CCC(=O)C=C12 | 116% | 102% | 93.9% | 97.3% | 100% | 109% | 99.6% | 110% | 101% | 107% | 110% | 106% | – | 100% | 102% | 108% | 112% | 115% | 108% | 106 |
| O=C([O][Hg][CH2]C1COCC([CH2][Hg][O]C(=O)c2ccccc2)O1)c1ccccc1 (centres undefined) | 105% | 103% | 56.8% | -12.1% (active) | 38.1% | 70.6% | 57.2% | 114% | 23.1% | -10.3% (active) | -2.46% (active) | 46.8% | 71.8% | 94% | 134% | 118% | – | -94% (active) | 89.1% | 90.1 |
| C1CCC([PH+](C2CCCCC2)C2CCCCC2[PH+](C2CCCCC2)C2CCCCC2)CC1.O=C(C1[CH-]CCCC1)C1CCCC[N-]1.[Au] (centres undefined) | -52.6% (active) | -53.2% (active) | -52.3% (active) | -87.9% (active) | -47.7% (active) | -74.6% (active) | -57.4% (active) | -51.3% (active) | -39.2% (active) | 2.64% (active) | -5.55% (active) | -1.52% (active) | -10.6% (active) | 3.3% (active) | -64.5% (active) | -52.2% (active) | -33.5% (active) | -77.7% (active) | – | – |
| C[n+]1c(/C=C/c2ccc(N(CCCl)CCCl)cc2)sc2ccccc21 | 74.1% | 83.4% | 37.4% | 96.7% | 96.7% | 78.8% | 99.4% | 84.9% | 18.3% | 27.9% | 36.8% | 19.7% | 27.5% | 30% | 103% | 55.1% | 75% | 25.5% | 98.8% | – |
| O=P1(NCCCl)OCCCN1CCCl (centres undefined) | 99.6% | 105% | 101% | 87.5% | 97.7% | 98.8% | 99% | 108% | 100% | 99.1% | 101% | 91.2% | 105% | 114% | 106% | 100% | 111% | 107% | 92.7% | – |
| O=C1NC(=O)C(=Cc2cn(C(=O)c3ccccc3)c3ccccc23)C(=O)N1 | 96.5% | 97.5% | 91.9% | 64.2% | 138% | 93.5% | 92.8% | 115% | 108% | 104% | 88.3% | 90.5% | 114% | 92.3% | 94.7% | 91.5% | – | 108% | 103% | 92.1 |
| O=C(N/N=C/c1ccc(N(CCCl)CCCl)cc1)c1cccc2ccccc12 | 81.2% | 85.2% | 73.8% | 78.7% | 87.7% | 80.7% | 80.5% | -9.28% (active) | 29.5% | 56.6% | 51.4% | 24.2% | 73.9% | – | 93% | 69.1% | 79.2% | 61.8% | 69.4% | 88.5 |
| O=[N+]([O-])c1cc([N+](=O)[O-])c(Cl)cc1Cl | -43% (active) | -57.1% (active) | -89% (active) | -93.9% (active) | -92.9% (active) | -91.5% (active) | -81.2% (active) | 80.1% | -40.4% (active) | -36.3% (active) | -21% (active) | -31.3% (active) | -50.2% (active) | -26.8% (active) | -69.1% (active) | 104% | – | -98% (active) | -27.6% (active) | – |
| O=c1[nH]cc(N(CCCl)CCCl)c(=O)[nH]1 | 102% | 101% | 59.3% | 42.9% | 86.8% | 15.5% | 12.8% | 101% | -9.89% (active) | 31% | 15.3% | 10.4% | 77.8% | – | 70.1% | 93.3% | 50.2% | 98.5% | 87.8% | 105 |
| C1CCC([PH+](C2CCCCC2)C2CCCCC2[PH+](C2CCCCC2)C2CCCCC2)CC1.[Au].[CH-]1CCCCC1CC1CCCC[N-]1 (centres undefined) | -55.7% (active) | -61.9% (active) | -32% (active) | -81.4% (active) | -43.4% (active) | -72.5% (active) | -31.3% (active) | -91.6% (active) | -32.3% (active) | -12.5% (active) | 0.501% (active) | 1.21% (active) | -8.82% (active) | 5.9% (active) | -37.2% (active) | -70.5% (active) | -29.4% (active) | -86.5% (active) | – | – |
| COc1ccc2nc(NC(=O)COc3cc(/C=C\c4cc(OC)c(OC)c(OC)c4)ccc3OC)sc2c1 | 16.7% | 44.7% | 45.3% | 14.7% | 23.6% | 42.8% | 6.25% (active) | -5.19% (active) | 25% | 22.6% | 12.9% | 28% | 20.9% | 24% | 71.6% | 8.6% (active) | – | -39% (active) | -5.92% (active) | 49 |
| O=C1CC2(CC3(Cl)C(Cl)=C(Cl)C2(Cl)C3(Cl)Cl)C(=O)O1 (centres undefined) | 121% | 95.7% | 107% | 63.5% | 98.7% | 105% | 97.9% | 98.9% | 97.1% | 114% | 96.5% | – | 105% | 104% | 94.4% | 112% | 105% | 114% | – | 116 |
| COc1cccc(/C=C/[N+](=O)[O-])c1 | 97.4% | 89.2% | 99.5% | 45.8% | 90.9% | 74.7% | 96.8% | 43.8% | 17.4% | 51.2% | – | -21.6% (active) | -21.2% (active) | 79.6% | 92.8% | 94.4% | 55.8% | 75.2% | 95% | 104 |
| CC(=O)OCc1cc[c]([Hg][Cl])o1 | 64.9% | 78.8% | 55.9% | 83.1% | 127% | 60.8% | 25.9% | 123% | -25.1% (active) | -20% (active) | – | -20.3% (active) | 26.4% | 36.8% | 43.9% | 71% | 11.3% | 0.253% (active) | 57.5% | 62.9 |
| CC1(C)N=C(N)N=C(N)N1c1ccc(OCCCNC(=O)Nc2ccc(S(=O)(=O)F)cc2)c(Cl)c1 | 53.3% | 53% | 23.8% | 83.6% | 33.3% | 26.4% | 92.1% | 85.3% | 31.8% | 24.2% | 33.4% | – | 24.6% | 31.5% | 48% | 58.5% | 17.9% | 27.4% | 83.6% | 54.3 |
| NC(=Nc1ccccc1)N[N+](=O)[O-] | 127% | 94% | 102% | 92% | 103% | 114% | 97.6% | 110% | 38.7% | 52.1% | 89.2% | – | 104% | 119% | 91.4% | 98.4% | 121% | 110% | 97.5% | 96.5 |
